As usually defined, the inhibition is the change of the read-out against control, counted positive when it falls.

In test [1] the target is T1, Tyrosine-protein kinase receptor TYRO3 (Homo sapiens) (UniProt Q06418).
T1 sequence (whole entry): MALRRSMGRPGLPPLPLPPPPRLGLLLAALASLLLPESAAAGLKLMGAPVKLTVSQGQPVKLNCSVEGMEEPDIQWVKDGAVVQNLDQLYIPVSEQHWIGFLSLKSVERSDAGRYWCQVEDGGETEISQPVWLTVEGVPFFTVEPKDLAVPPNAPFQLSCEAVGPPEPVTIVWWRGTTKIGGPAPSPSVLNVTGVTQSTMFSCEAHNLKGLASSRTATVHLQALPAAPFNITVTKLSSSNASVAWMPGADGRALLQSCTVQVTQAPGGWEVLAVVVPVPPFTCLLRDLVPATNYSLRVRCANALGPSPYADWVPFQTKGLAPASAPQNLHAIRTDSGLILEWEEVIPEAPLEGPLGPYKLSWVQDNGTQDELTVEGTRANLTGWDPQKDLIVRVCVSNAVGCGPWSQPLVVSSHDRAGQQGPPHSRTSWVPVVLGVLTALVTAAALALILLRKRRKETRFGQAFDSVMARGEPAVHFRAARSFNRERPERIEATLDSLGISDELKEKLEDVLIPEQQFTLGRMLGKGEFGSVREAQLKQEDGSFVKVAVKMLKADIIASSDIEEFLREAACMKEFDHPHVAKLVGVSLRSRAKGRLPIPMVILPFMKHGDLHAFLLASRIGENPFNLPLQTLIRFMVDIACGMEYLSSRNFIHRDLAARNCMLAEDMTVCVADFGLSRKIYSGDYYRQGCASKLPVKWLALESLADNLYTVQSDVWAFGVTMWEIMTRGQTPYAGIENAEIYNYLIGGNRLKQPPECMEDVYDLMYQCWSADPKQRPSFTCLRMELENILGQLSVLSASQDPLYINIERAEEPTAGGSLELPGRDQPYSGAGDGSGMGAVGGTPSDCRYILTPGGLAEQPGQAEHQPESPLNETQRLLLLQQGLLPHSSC
The conditions noted are these: at 1 µM.

Test [2] deals with Tyrosine-protein kinase Yes (Homo sapiens) (UniProt P07947). Particulars: at 0.1 µM.
Tyrosine-protein kinase Yes (Homo sapiens), sequence (P07947 2-543 limits assumed): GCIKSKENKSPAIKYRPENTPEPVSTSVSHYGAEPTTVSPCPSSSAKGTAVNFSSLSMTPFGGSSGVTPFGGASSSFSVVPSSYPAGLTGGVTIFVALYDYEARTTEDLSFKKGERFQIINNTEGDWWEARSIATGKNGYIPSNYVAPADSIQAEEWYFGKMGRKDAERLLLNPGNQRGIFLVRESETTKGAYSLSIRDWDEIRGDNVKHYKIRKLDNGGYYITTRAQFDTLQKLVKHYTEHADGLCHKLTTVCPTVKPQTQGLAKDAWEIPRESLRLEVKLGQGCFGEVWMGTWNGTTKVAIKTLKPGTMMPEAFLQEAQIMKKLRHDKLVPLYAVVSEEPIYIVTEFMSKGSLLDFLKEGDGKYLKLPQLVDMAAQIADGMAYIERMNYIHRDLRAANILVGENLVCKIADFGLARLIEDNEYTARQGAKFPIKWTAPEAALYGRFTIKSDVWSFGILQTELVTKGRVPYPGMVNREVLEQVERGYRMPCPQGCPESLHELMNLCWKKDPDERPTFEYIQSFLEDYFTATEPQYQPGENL
Test [3] shares this target. Particulars: at 1 µM.
For test [4], the target named is T2, Tyrosine-protein kinase ZAP-70 (Homo sapiens) (UniProt P43403).
T2 sequence (whole entry): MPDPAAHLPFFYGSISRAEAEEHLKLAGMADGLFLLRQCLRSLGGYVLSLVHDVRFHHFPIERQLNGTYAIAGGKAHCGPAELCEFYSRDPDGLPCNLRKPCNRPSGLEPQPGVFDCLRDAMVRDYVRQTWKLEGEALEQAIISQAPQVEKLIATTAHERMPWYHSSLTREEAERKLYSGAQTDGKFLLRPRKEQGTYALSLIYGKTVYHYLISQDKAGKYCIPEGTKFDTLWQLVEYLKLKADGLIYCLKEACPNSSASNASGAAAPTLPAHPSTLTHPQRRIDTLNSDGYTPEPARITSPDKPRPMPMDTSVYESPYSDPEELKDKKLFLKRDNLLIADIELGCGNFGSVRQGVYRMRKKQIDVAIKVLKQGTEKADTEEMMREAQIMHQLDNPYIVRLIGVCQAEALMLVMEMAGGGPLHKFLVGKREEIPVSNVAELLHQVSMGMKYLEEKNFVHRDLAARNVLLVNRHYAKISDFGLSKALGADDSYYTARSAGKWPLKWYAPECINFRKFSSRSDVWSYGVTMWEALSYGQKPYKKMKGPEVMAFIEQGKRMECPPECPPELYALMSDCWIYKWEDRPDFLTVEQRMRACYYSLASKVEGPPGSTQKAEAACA
The conditions noted are these: at 0.1 µM.

Test [5] addresses T2, Tyrosine-protein kinase ZAP-70 (Homo sapiens). The conditions noted are these: at 1 µM.
Test [6] deals with Serine/threonine-protein kinase B-raf (Homo sapiens) (UniProt P15056). The conditions noted are these: at 0.1 µM.
Serine/threonine-protein kinase B-raf (Homo sapiens), sequence (P15056 whole entry): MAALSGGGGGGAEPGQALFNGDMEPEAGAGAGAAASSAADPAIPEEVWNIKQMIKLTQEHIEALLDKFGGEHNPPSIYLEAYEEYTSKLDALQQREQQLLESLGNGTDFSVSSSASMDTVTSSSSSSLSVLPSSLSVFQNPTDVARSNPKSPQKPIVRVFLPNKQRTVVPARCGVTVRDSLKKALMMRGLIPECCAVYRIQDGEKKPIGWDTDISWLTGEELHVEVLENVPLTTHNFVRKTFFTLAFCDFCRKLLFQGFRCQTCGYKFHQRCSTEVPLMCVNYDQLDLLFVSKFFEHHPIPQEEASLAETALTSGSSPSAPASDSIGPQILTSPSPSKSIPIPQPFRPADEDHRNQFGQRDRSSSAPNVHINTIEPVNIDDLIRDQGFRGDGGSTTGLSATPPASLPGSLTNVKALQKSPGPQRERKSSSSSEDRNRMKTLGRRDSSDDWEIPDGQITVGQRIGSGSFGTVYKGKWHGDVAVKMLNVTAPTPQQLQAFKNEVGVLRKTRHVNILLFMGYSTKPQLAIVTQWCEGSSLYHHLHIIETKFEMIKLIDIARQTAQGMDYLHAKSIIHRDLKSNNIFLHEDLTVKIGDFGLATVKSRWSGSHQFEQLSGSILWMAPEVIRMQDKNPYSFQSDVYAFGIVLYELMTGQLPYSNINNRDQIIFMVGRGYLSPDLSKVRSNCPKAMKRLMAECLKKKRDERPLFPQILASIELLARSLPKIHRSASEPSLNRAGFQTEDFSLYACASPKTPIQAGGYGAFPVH
The target is the same in test [7]. Particulars: at 1 µM.
Test [8] relates to Serine/threonine-protein kinase B-raf (Homo sapiens), P15056 [V600E]. The conditions noted are these: at 0.1 µM.
Serine/threonine-protein kinase B-raf (Homo sapiens), P15056 [V600E], sequence (P15056 whole entry V600E): as the sequence (P15056 whole entry) above, with V600E counted along it
Test [9] shares this test system. The conditions noted are these: at 1 µM.
In test [10] the target is RAF proto-oncogene serine/threonine-protein kinase (Homo sapiens) (UniProt P04049). The conditions noted are these: at 0.1 µM.
RAF proto-oncogene serine/threonine-protein kinase (Homo sapiens), sequence (P04049 whole entry): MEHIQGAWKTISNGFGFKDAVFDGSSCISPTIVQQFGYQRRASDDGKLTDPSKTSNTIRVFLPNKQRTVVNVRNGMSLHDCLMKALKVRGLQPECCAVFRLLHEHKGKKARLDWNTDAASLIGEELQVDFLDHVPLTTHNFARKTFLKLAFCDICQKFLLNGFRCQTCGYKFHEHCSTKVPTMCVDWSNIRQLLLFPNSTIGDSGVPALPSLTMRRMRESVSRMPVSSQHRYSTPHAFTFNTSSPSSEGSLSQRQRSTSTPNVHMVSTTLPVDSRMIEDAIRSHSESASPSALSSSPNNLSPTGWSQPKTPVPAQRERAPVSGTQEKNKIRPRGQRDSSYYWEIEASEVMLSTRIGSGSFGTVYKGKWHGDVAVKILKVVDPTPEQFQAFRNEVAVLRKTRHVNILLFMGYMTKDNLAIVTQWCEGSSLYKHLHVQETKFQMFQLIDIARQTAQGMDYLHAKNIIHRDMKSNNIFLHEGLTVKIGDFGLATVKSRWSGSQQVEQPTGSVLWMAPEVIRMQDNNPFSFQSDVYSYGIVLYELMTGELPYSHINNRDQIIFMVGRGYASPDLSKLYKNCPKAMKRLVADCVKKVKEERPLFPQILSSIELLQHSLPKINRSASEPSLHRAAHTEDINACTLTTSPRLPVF
The target is the same in test [11]. Particulars: at 1 µM.
In test [12] the target is T3, Interleukin-1 receptor-associated kinase 4 (Homo sapiens) (UniProt Q9NWZ3).
T3 sequence (whole entry): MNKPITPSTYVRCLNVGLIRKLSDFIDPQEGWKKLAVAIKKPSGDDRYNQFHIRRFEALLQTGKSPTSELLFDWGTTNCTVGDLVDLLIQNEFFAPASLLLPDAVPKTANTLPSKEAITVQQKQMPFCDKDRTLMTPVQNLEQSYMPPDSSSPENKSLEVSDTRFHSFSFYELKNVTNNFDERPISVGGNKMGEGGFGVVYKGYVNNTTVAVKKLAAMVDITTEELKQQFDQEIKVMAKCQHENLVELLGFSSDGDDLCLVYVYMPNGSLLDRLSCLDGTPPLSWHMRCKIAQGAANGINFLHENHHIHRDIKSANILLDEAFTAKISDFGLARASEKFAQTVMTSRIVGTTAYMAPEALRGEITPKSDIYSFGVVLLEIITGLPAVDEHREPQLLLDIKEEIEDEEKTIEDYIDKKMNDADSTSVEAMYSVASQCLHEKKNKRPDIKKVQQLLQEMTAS
Particulars: at 0.1 µM.

For test [13], the target named is T3, Interleukin-1 receptor-associated kinase 4 (Homo sapiens). Particulars: at 1 µM.
For test [14], the target named is Leucine-rich repeat serine/threonine-protein kinase 2 (Homo sapiens) (UniProt Q5S007). Particulars: at 0.1 µM.
Leucine-rich repeat serine/threonine-protein kinase 2 (Homo sapiens), sequence (Q5S007 whole entry): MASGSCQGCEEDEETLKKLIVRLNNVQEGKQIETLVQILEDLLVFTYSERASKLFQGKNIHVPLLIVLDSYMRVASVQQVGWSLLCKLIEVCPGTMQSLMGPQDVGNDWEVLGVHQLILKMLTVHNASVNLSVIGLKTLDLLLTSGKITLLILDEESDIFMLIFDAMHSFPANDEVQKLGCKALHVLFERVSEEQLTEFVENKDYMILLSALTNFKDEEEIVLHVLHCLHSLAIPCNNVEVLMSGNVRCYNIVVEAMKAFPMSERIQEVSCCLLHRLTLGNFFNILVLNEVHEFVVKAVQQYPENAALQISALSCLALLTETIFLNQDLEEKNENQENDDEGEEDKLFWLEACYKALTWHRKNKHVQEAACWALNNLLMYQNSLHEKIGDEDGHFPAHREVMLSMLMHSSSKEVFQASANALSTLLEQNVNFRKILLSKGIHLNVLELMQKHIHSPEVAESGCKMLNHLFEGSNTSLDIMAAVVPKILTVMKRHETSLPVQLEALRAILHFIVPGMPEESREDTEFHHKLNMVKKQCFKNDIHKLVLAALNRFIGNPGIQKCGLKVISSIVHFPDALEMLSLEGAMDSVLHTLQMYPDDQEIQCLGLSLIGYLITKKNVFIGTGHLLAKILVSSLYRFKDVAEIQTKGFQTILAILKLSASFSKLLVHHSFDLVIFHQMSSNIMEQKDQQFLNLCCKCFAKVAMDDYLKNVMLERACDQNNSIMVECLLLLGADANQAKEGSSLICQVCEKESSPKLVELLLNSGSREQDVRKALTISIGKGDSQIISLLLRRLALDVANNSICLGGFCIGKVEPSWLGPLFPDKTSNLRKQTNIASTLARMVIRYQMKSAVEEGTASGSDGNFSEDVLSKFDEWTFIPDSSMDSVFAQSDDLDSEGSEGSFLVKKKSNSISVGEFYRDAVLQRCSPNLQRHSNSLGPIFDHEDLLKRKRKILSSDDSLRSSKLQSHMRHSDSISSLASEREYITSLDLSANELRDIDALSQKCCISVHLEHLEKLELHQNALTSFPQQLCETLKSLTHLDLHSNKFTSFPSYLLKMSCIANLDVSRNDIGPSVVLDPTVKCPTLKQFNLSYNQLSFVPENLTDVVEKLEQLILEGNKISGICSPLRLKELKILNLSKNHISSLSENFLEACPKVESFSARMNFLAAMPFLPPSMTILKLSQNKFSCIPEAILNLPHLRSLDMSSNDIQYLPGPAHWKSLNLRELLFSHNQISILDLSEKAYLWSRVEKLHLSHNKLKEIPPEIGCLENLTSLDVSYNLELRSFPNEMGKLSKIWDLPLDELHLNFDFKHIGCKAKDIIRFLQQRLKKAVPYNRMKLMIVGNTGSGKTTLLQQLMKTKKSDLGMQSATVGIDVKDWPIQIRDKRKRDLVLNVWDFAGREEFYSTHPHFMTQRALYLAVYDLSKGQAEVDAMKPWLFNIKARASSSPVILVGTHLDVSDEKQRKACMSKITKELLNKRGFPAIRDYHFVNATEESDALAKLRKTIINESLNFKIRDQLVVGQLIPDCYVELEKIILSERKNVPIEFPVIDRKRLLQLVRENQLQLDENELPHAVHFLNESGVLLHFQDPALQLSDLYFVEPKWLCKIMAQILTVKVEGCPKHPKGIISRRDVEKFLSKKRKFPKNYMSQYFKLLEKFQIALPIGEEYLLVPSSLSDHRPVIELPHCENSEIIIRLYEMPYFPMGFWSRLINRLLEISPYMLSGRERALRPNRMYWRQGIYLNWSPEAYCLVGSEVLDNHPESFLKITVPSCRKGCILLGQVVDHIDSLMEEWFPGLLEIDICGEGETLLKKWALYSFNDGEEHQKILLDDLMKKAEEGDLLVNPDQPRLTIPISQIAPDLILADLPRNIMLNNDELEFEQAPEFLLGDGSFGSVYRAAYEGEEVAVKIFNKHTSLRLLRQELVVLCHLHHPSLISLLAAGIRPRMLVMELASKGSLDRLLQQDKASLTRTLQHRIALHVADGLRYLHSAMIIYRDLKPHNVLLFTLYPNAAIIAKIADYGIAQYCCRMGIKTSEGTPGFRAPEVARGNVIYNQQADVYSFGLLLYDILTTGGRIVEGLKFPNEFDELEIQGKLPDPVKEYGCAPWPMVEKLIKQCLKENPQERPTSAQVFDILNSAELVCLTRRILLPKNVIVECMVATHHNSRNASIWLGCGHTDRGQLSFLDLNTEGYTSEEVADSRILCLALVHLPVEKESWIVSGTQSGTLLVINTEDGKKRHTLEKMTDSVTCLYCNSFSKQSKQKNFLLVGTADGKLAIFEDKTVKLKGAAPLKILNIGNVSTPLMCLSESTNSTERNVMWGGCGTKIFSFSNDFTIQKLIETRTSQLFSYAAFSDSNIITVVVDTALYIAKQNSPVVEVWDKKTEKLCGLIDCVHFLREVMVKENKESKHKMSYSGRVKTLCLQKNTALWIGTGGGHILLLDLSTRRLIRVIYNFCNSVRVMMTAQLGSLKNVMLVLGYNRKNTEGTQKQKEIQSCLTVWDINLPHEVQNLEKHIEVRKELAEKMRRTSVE
Test [15] shares this target. Particulars: at 1 µM.
Test [16] concerns Leucine-rich repeat serine/threonine-protein kinase 2 (Homo sapiens), Q5S007 [G2019S]. The conditions noted are these: at 0.1 µM.
Leucine-rich repeat serine/threonine-protein kinase 2 (Homo sapiens), Q5S007 [G2019S], sequence (Q5S007 whole entry G2019S): as the sequence (Q5S007 whole entry) above, with G2019S counted along it
Test [17] has the same test system. Particulars: at 1 µM.

`COc1ccc2[nH]c3c4[nH]c5ccc(OC)cc5c4c4c(c3c2c1)C(=O)NC4=O`: the inhibition in test [1] was determined as 63.7%; in [2] it was 6.75%; in test [3], 33.5%; in test [4] it was 2.68%; in test [5], 8.6%; in [6], 5.05%. Further, the inhibition in [7] is 7.83%; in test [8], 5.01%; in test [9], 6.69%; in test [10], -1.72%; in test [11] it was -1.59%; in test [12], -1.07%. Further, the inhibition in test [13] turned out to be 4.52%; in test [14], 20.8%; in test [15], 24.3%; in [16] it was 61%; in [17], 63.2%.

As for `CN1CCC(n2cnc(-c3ccc(F)cc3)c2-c2ccnc(N)n2)CC1`, the inhibition was determined as 7.48% in [1]; 2.09% in [2]; 13.4% in test [3]; 1.2% in [4]; 2.81% in [5]; 1.83% in test [6]. Also, the inhibition in test [7] was 5.24%; in test [8], 1.74%; in [9], 5.35%; in test [10], -0.57%; in test [11], -4.14%; in test [12], 3.88%. Also, the inhibition was 0.94% in test [13]; 0.66% in [14]; 1.74% in [15]; 1.6% in test [16]; 9.24% in test [17].

For the molecule `CCN1CCC(CC(=O)Nc2n[nH]c3nnc(-c4cccc(F)c4F)cc23)CC1`, the inhibition in test [1] is 1.73%; in [2], 2.07%; in test [3], 5.8%; in [4] it was -0.89%; in test [5] it was 0.5%; in [6], 3.25%. Besides, the inhibition in [7] is 2.64%; in test [8], 2.74%; in [9] it was 1.57%; in [10], 10.2%; in test [11], 10.2%; in [12], 0.45%. For the same molecule, the inhibition worked out at 1.11% in [13]; 2.47% in [14]; 4.14% in test [15]; 2.58% in test [16]; 4.75% in test [17].

Regarding `COc1ccc(-c2cc3c(N)ncnc3o2)cc1`, the inhibition in test [1] was 2.56%; in test [2], 0.83%; in test [3], 6.69%; in [4], -2.99%; in test [5], -0.14%; in test [6], -1.18%. Moreover, the inhibition in test [7] was -0.19%; in [8], -0.23%; in test [9] it was 1.67%; in test [10], 1.23%; in [11] it was -0.66%; in test [12], -0.28%. Further, the inhibition in test [13] was found to be 0.08%; in test [14] it was 0.9%; in test [15], 3.63%; in test [16], 1.45%; in test [17] it was 2.82%.

Consider `N#Cc1c(NC(=O)CN2CCOCC2)sc2c1CCCC2`, for which the inhibition was 3.91% in [1]; 3.9% in [2]; 3.95% in test [3]; 1.13% in [4]; -1.02% in test [5]; 5.62% in test [6]. For the same molecule, the inhibition in test [7] was 6.96%; in test [8], 5.95%; in test [9], 4.84%; in [10], 4.41%; in [11], -1.23%; in test [12] it was 1.87%. In addition, the inhibition in test [13] was 2.93%; in test [14] it was 2.88%; in test [15] it was 8.63%; in [16] it was 3.95%; in [17], 8.85%.

Regarding `CNC(=O)c1cc(-c2ccc(F)cc2)cc(-c2ccc(S(=O)(=O)N3CCCC3)cc2)c1N`, the inhibition is 1.73% in test [1]; 2.18% in test [2]; 3.44% in test [3]; -0.4% in test [4]; -0.59% in test [5]; 3.72% in test [6]. Further, the inhibition in test [7] is 3.4%; in [8] it was 3.04%; in test [9], 3.6%; in test [10] it was 0.46%; in test [11], -2.71%; in test [12], 0.68%. Moreover, the inhibition in [13] came out at 1.45%; in [14], 1.42%; in test [15], 2.9%; in test [16] it was 4.27%; in test [17] it was 5.64%.

For `CNC(=O)c1cncc(/C=C/c2ccccc2Cl)c1`, the inhibition in test [1] was 2.53%; in test [2], 3.64%; in test [3] it was 7.95%; in test [4], 1.79%; in test [5], 1.12%; in test [6] it was -0.63%. The inhibition in test [7] was 0.08%; in test [8], -0.33%; in test [9] it was 0.71%; in test [10] it was 0.74%; in test [11], -3.13%; in [12], -1.64%. For the same molecule, the inhibition in [13] came out at 0.01%; in test [14], 3.2%; in test [15], 4.57%; in [16] it was 1.78%; in test [17] it was 6.07%.

(Values after ChEMBL document CHEMBL1961873, “Compounds: GSK PKIS; Assays: Nanosyn kinase panel” (2012).)
